Compounds with a hit are over-represented: about 1.2% of the library has one in this group of screens.
RGS7-Gao: modulates binding of RGS7 to human Galphao | Multiplexed bead flow cytometry; actives lie on both sides | binding response (% of control), % at 10 µM | hit rate 0.35% among 220,000 | AID 1439; in the data active means binding response below about 49% or above about 150%; inconclusive means no clear call, values can overlap the other calls; inactive means in between;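 further: fluorescent Galphao held in activated GDP-AlF4 state binding bead-coupled RGS7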
Target sequence (P09471 whole entry, looked up): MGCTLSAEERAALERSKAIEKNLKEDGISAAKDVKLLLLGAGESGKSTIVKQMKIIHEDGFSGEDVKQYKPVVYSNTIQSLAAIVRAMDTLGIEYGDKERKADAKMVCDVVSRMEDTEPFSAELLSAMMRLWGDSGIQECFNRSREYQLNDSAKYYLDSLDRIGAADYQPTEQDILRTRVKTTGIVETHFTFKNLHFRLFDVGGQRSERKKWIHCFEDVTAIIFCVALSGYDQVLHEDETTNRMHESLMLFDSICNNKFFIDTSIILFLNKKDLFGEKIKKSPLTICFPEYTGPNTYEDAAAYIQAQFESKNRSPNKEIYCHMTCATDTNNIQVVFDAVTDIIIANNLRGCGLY
GSH bead fluor: compound fluoresces at 488/530 nm on GSH beads; GSH beads flow cytometry, compound fluorescence 488/530 nm; hits give high values; fluorescence (KMESF) at 10 µM; hit rate 0.25% among 190,000; AID 1776; in the data active means fluorescence above about 89;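 further: glutathione beads carrying GST-tagged Bcl family fusion proteins plus one bare bead set; values are compound well signal with DMSO vehicle wells as background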
RGS16-Gao: regulators of human RGS16-Galphao interaction | hit rate 0.38% among 220,000 | O15492+P09471 | AID 1441 | bead-based flow cytometry RGS16-Galphao binding, fluorescence; actives lie on both sides | binding response (% of control), % at 10 µM;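 further: Galphao activated by GDP with aluminum fluoride before binding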
RGS8-Gao reg: regulators of human RGS8-Galphao interaction. P09471. multiplexed bead flow cytometry, RGS8-Galphao binding; actives lie on both sides. response (percent of control binding), % at 10 µM. hit rate 0.34% among 220,000; in the data active means response below about 60% or above about 140%; inactive means in between;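 further: Galphao activated as the GDP aluminium fluoride complex binding bead-coupled RGS8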
RGS4-Gao reg: modulates binding of RGS4 to human Galphao; Multiplexed bead flow cytometry; actives lie on both sides; hit rate 0.33% among 220,000; binding response (% of control), % at 10 µM; P09471; in the data active means binding response below about 49% or above about 150%; inactive means in between;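 further: fluorescent Galphao activated with aluminum fluoride binding bead-coupled RGS4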
Avidin fluor: compound fluoresces at 488/530 nm on avidin beads; hit rate 0.38% among 220,000; compound fluorescence 488/530 nm, flow cytometry; hits give high values; AID 1775; fluorescence (KMESF) at 10 µM; in the data active means fluorescence above about 47
RGS4-Gao HTS: modulates binding between human RGS4 and Galphao; hit rate 99% among 1,600; multiplexed bead flow cytometry, RGS–Galpha-o binding; shares compounds with RGS16-Gao; RGS4–Galpha-o binding response, % at 10 µM;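 further: fluorescently labeled Galpha-o bound to GDP with aluminium fluoride binding biotinylated RGS beads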
Biotin-avidin: counter-screen: compounds disrupting biotin binding to avidin beads; 1,700 tested, under 10 active; inhibition, % at 10 µM; streptavidin beads, fluorescein-biotin binding, flow cytometry; shares compounds with RGS16-Gao;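 active means inhibition above 50%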;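 further: median green fluorescence of gated singlet beads compared with DMSO control wells; 0% = DMSO wells and 100% = complete loss of bead fluorescence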
RGS8-Gao single: RGS8-Galphao interaction regulation, single point confirmation | shares compounds with RGS16-Gao | bead-based flow cytometry RGS8-Galphao binding, fluorescence; actives lie on both sides | binding response (% of control), % at 10 µM | hit rate 3% among 1,700; in the data active means binding response below about 72% or above about 130%; inactive means in between;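 further: Galphao activated as GDP AlF4 complex before binding bead RGS8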
RGS7-Gao confirm: confirmation of regulators of human RGS7-Galphao interaction. shares compounds with RGS16-Gao. bead-based flow cytometry RGS7-Galphao binding; actives lie on both sides. response (percent of control binding), % at 10 µM. hit rate 7.8% among 1,700. AID 1837; in the data active means response below about 75% or above about 130%; inactive means in between;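 further: fluorescent Galphao activated with GDP and aluminum fluoride binding bead-coupled RGS7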
RGS16-Gao conf: RGS16-Galphao interaction regulation, single point confirmation; shares compounds with RGS16-Gao; bead-based flow cytometry, RGS16-Galphao binding; actives lie on both sides; response (% of control binding), % at 10 µM; hit rate 4% among 1,700; in the data active means response below about 74% or above about 130%; inactive means in between;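 further: Galphao activated as the GDP aluminium fluoride complex binding bead-coupled RGS16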
RGS4-Gao confirm: RGS4-Galphao interaction regulation, single point confirmation; shares compounds with RGS16-Gao; RGS4-Galphao binding, multiplexed bead flow cytometry; actives lie on both sides; binding response (% of control), % at 10 µM; hit rate 4% among 1,700; in the data active means binding response below about 74% or above about 130%; inactive means in between
RGS19-Gao single: RGS19-Galphao interaction regulation, single point confirmation; bead-based flow cytometry RGS19-Galphao binding; actives lie on both sides; hit rate 5% among 1,700; AID 1841; response (percent of control binding), % at 10 µM; shares compounds with RGS16-Gao; in the data active means response below about 50% or above about 160%; inactive means in between;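 further: 100% = no compound control and 0% = blank background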
The depositor's hits bear a star; ? = inconclusive; · = no result shown; [ ] = dose if it differs, or a comment. Unless noted, how the calls were made is not given here.

SMILES | RGS7-Gao | GSH bead fluor | RGS16-Gao | RGS8-Gao reg | RGS4-Gao reg | Avidin fluor | RGS4-Gao HTS | Biotin-avidin | RGS8-Gao single | RGS7-Gao confirm | RGS16-Gao conf | RGS4-Gao confirm | RGS19-Gao single
O=[N+]([O-])c1cc(Cl)cc(/C=N/Nc2nc3ccccc3s2)c1O | 102 | 26 | 102 | 104 | 99 | 12 | · | · | · | · | · | · | ·
O=C(COc1ccccc1)Nn1c(-c2ccccc2)nc2ccccc2c1=O | 99 | 7 | 102 | 99 | 99 | 6 | · | · | · | · | · | · | ·
Cc1ccc(C(=O)NCC(=O)Nc2cccc(C(F)(F)F)c2)cc1 | 98 | 14 | 101 | 100 | 98 | 21 | · | · | · | · | · | · | ·
CC(=O)Oc1ccc(C2OC(=O)c3ccccc3N2C(C)=O)cc1 (stereo not drawn) | · | 40 | · | 106 | · | · | · | 0 | 98 | 97 | 96 | 98 | 100
CCC(C)NS(=O)(=O)c1ccc(OCC(=O)Nc2ccc3c(c2)OCO3)cc1 (stereo not drawn) | 94 | 13 | 96 | 100 | 91 | 12 | · | · | · | · | · | · | ·
C/C(CC(=O)Nc1ccc2c(c1)OCO2)=N\NC(=O)C(c1ccccc1)c1ccccc1 | 86 | 13 | 15* | 67 | 87 | 1 | 87* | 0 | 107 | 104 | 108 | 102 | 108
Cc1ccc(S(=O)(=O)NCCc2nnc3ccc(SCC(=O)Nc4nc(C)cs4)nn23)cc1 | 99 | 8 | 102 | 101 | 102 | 4 | · | · | · | · | · | · | ·
COc1ccc(OC)c(CCNC(=O)Cn2sc3nc(C)cc(C)c3c2=O)c1 | 92 | 15 | 17* | 74 | 92 | 3 | 92* | 3 | 52* | 71* | 6.5* | 69* | 8.8*
COc1ccc(N=C2S/C(=C\c3ccc(OCC(=O)O)cc3)C(=O)N2CCc2c[nH]c3ccccc23)cc1 | 96 | 27 | 101 | 100 | 96 | 11 | · | · | · | · | · | · | ·
Cc1ccc(OCC(=O)N2CCCC(CCC(=O)N(C)CCc3ccccn3)C2)cc1 (stereo not drawn) | 100 | 16 | 116 | 109 | 101 | 11 | · | · | · | · | · | · | ·
CCOC(=O)CNNC(=O)Nc1ccc(Cl)c(Cl)c1 | 112 | 13 | 326*[activator] | 153*[activator] | 123 | 6 | 123* | 1 | 100 | 105 | 98 | 102 | 93
CCO[C@@H]1OC(C(=O)NC2CC2)=C[C@H](C2CC2)[C@H]1CCCO | ? | · | 102 | 97 | 99 | 9 | · | · | · | · | · | · | ·
Cc1ccc(Nc2ccc(C(=O)NC3CCCCC3)cn2)cc1 | ? | · | 89 | 96 | 90 | 6 | · | · | · | · | · | · | ·
COc1ccc2cc(CCNC(=O)C3CCCC3)c(=O)[nH]c2c1 | 109 | 25 | 228 | 147*[activator] | 111 | 4 | 111* | 0 | 105 | 101 | 107 | 104 | 110
O=C(CN(Cc1ccccc1)S(=O)(=O)c1ccc2c(c1)OCCO2)Nc1ccc2c(c1)OCCO2 | 261*[activator] | 74 | 478 | 136 | 184*[activator] | 95* | · | -2 | 101 | 100 | 98 | 101 | 93
CC1c2ccsc2CCN1S(=O)(=O)c1cccs1 (stereo not drawn) | ? | · | 101 | 101 | 102 | 11 | · | · | · | · | · | · | ·
O=C1c2ccccc2C(=O)N1CCC1=CCCCC1 | 106 | 10 | 103 | 103 | 102 | 24 | · | · | · | · | · | · | ·
Cc1ccc(SCc2nc3ncccn3c2Br)cc1 | · | · | · | · | · | 75* | · | 0 | 96 | 91 | 92 | 94 | 88
COc1ccc(-n2nc(C(=O)NCC(=O)N3CCN(C)CC3)c3ccccc3c2=O)cc1OC | 110 | 40 | 222 | 142*[activator] | 108 | 7 | 108* | 0 | 100 | 99 | 98 | 98 | 92

Source: PubChem
